Where a name gives a salt, the structure may show the parent alone.
Each compound was assayed on Staphylococcus aureus Sa2 (MRSA, cystic fibrosis isolate) (assay: growth reduction vs untreated control (OD550); higher = stronger antibacterial activity). Details: 0.1 mM; 24 h.
Procedure: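 Single-dose screen of the MedChem Express Drug Repurposing Library (0.1 mM, 1% DMSO) against planktonic MRSA S. aureus Sa2 (CF isolate) in TSB in 96-well plates, 37 °C aerobic, 24 h. Assays were run in triplicate and repeated twice.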

Compound	growth reduction [%]
Fc1ccc(C(c2ccc(F)cc2)N2CCN(C/C=C/c3ccccc3)CC2)cc1 [Flunarizine (dihydrochloride)]	94.4
CC(OC(=O)NCC1(CC(=O)O)CCCCC1)OC(=O)C(C)C (configuration not stated) [Gabapentin enacarbil]	90.4
Cc1ccc(-c2cc(C(F)(F)F)nn2-c2ccc(S(N)(=O)=O)cc2)cc1 [Celecoxib]	95.6
CCOc1nc2cccc(C(=O)OC(C)OC(=O)OC3CCCCC3)c2n1Cc1ccc(-c2ccccc2-c2nn[nH]n2)cc1 (configuration not stated) [Candesartan Cilexetil]	100
CC1(S(=O)(=O)O)CC(=O)c2ccccc2C1=O (configuration not stated) [Menadione bisulfite (sodium)]	99.5
CC/C(=C(\c1ccccc1)c1ccc(OCCN(C)C)cc1)c1ccccc1 [Tamoxifen (Citrate)]	100
C[C@@H](NCCCc1cccc(C(F)(F)F)c1)c1cccc2ccccc12 [Cinacalcet]	97.4
CC1=C(/C=C/C(C)=C/C=C/C(C)=C/C(=O)Nc2ccc(O)cc2)C(C)(C)CCC1 [Fenretinide]	100
CCCCOc1nc(N)c2c(n1)N(Cc1cccc(CN3CCCC3)c1)CC(=O)N2 [Vesatolimod]	100
C[C@@H](OC[C@@]1(c2ccccc2)CC[C@]2(CCC(=O)N2)CN1)c1cc(C(F)(F)F)cc(C(F)(F)F)c1 [Rolapitant]	100
CC(C)(C)c1ccc(C(O)CCCN2CCC(C(O)(c3ccccc3)c3ccccc3)CC2)cc1 (configuration not stated) [Terfenadine]	100
CNC(=O)c1cc(Oc2ccc(NC(=O)Nc3ccc(Cl)c(C(F)(F)F)c3)cc2)ccn1 [Sorafenib]	93.5
CC(C)(C)[C@@H]1NC(=O)O[C@@H]2CCC[C@H]2OC/C=C/C(F)(F)c2nc3ccccc3nc2O[C@@H]2C[C@@H](C(=O)N[C@]3(C(=O)NS(=O)(=O)C4(C)CC4)C[C@H]3C(F)F)N(C2)C1=O [Glecaprevir]	100
COC1=C(OC)C(=O)C(CCCCCCCCCC[P+](c2ccccc2)(c2ccccc2)c2ccccc2)=C(C)C1=O [Mitoquinone (mesylate)]	100
C=C1CC[C@H](O)C/C1=C/C=C1\CCC[C@]2(C)[C@@H]([C@H](C)/C=C/[C@H](C)C(C)C)CC[C@@H]12 [Vitamin D2]	100
C#C[C@]1(OC(C)=O)CC[C@H]2[C@@H]3CCC4=C[C@@H](OC(C)=O)CC[C@@H]4[C@H]3CC[C@@]21C [Ethynodiol diacetate]	92.7
CN(C)CCOc1ccc(/C(=C(/CCCl)c2ccccc2)c2ccccc2)cc1 [Toremifene (citrate)]	100
CCCCCc1ccc(C=CC(=O)Nc2ccccc2C(=O)O)cc1 [N-(p-amylcinnamoyl) Anthranilic Acid]	100
COc1ccc2c(c1OCc1ccccc1)C[C@@H](C(=O)O)N(C(=O)C(c1ccccc1)c1ccccc1)C2 [Olodanrigan]	95.1

Compound	growth reduction [%]
COc1cccc(-c2ccc(NC(=O)C3=C(C(=O)O)CCC3)c(F)c2)c1 [Vidofludimus]	93
Clc1ccc(CCC(Cn2ccnc2)Sc2c(Cl)cccc2Cl)cc1 (configuration not stated) [Butoconazole (nitrate)]	100
C[C@@H](O[C@H]1OCCN(Cc2n[nH]c(=O)[nH]2)[C@H]1c1ccc(F)cc1)c1cc(C(F)(F)F)cc(C(F)(F)F)c1 [Aprepitant]	98.2
CC(C(=O)O)c1ccc2c(c1)CC(=O)c1ccccc1S2 (configuration not stated) [Zaltoprofen]	96.7
C=CC(=O)Nc1cc(Nc2nccc(-c3cn(C)c4ccccc34)n2)c(OC)cc1N(C)CCN(C)C [Osimertinib (dimesylate)]	100
O=C(O)c1ccc(-n2nc(-c3ccccc3O)nc2-c2ccccc2O)cc1 [Deferasirox]	96.2
Nc1ccc(S(=O)(=O)Nc2cnc3c(Cl)cccc3n2)cc1 [Chloroquinoxaline sulfonamide]	91.6
COc1cc(F)c(F)c(Nc2ccc(I)cc2F)c1NS(=O)(=O)C1(C[C@H](O)CO)CC1 [Refametinib]	100
C[C@@H](NCCCc1cccc(C(F)(F)F)c1)c1cccc2ccccc12 [Cinacalcet (hydrochloride)]	100
Cc1ccc(NC(=O)C2(c3ccc4c(c3)OC(F)(F)O4)CC2)nc1-c1cccc(C(=O)O)c1 [Lumacaftor]	92.9
CCCCCOc1ccccc1/C(=C\SC)n1ccnc1 [Neticonazole (hydrochloride)]	100
CC1=CC(=O)c2ccccc2C1=O [Menadione]	96.7
CCCCCNC(=N)N/N=C/c1c[nH]c2ccc(OC)cc12 [Tegaserod (maleate)]	100
O=C(Nc1ccccc1)c1ccccc1O [Salicylanilide]	91.4
CO[C@@H](Cc1ccc(OCCc2nc(-c3ccccc3)oc2C)c2ccsc12)C(=O)O [Aleglitazar]	92.2
C=CC[C@@H]1/C=C(\C)C[C@H](C)C[C@H](OC)[C@H]2O[C@@](O)(C(=O)C(=O)N3CCCC[C@H]3C(=O)O[C@H](/C(C)=C/[C@@H]3CC[C@@H](O)[C@H](OC)C3)[C@H](C)[C@@H](O)CC1=O)[C@H](C)C[C@@H]2OC [Tacrolimus (monohydrate)]	100
C[C@H]1O[C@@H](n2cc(F)c(=O)[nH]c2=O)[C@H](O)[C@@H]1O [Doxifluridine]	97.9
CC(=O)Oc1cc(C)c(OC(C)=O)c2ccccc12 [Vitamin K4]	95.5
